Only some compounds are listed: those with a hit (about 11% of all), similar ones and a draw of the others.
BAZ2B inh – qHTS Assay for Inhibitors of BAZ2B; AlphaScreen BAZ2B-H3K14Ac peptide displacement; Potency, µM (top dose mostly 114 µM), inactives show at the top dose activity change, negative = inhibition, hits mostly inhibitors; 360,000 tested, 4.4% active; AID 504333, 2011; further: on the % scale 0 is the no-effect control and ±100 the full control effect; nearly all actives have a fitted effect of over 60% in size
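BAZ2B 50 nM plus b-H3(5-23)K14Ac 50 nM, PBS pH 7.4/0.01% Tween-20, 30 min RT; compound added (max 110 uM), 30 min RT; streptavidin donor/Ni-chelate acceptor beads 10 ug/mL final, 20 min dark; AlphaScreen read.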
HP1b chromo inh – HTS for Inhibitors of HP1-beta Chromodomain Interactions with Methylated Histone Tails; AlphaScreen HP1-beta / biotin-H3K9me3 peptide binding; AID 540317, 2011; Chromobox protein homolog 1 (Homo sapiens), P83916; 390,000 tested, 0.56% active; Potency, µM (doses to about 114 µM), for the others: at the top dose activity change, negative = inhibition, actives largely listed as inhibitors; further: nearly all actives have a fitted effect of over 70% in size
Target sequence (P83916 whole entry, looked up): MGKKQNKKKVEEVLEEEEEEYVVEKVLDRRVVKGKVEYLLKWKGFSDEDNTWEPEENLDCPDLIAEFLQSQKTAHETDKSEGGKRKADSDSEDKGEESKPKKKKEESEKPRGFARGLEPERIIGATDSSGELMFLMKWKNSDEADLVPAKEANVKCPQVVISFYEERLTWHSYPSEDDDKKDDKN
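HP1-beta protein (50 nM final) preincubated 30 min at room temperature with biotinylated H3(1-18)K9me3 peptide (50 nM) in PBS pH 7.4, 0.01% Tween-20, then compound added for 30 min. AlphaScreen streptavidin donor/nickel chelate acceptor beads (10 ug/mL final), 30 min dark, luminescence read.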
L3MBTL1 block – qHTS Assay for the Inhibitors of L3MBTL1 | Lethal(3)malignant brain tumor-like protein 1 (Homo sapiens), Q9Y468 | AlphaScreen L3MBTL1–H3K9me1 peptide binding | Potency, µM (titrated, usually from 57.1 µM), without a hit: at the top dose activity, negative = inhibition, most hits filed as inhibitors | 230,000 tested, 0.66% active | AID 485360, 2010; further: on the % scale 0 is the no-effect control and ±100 the full control effect; nearly all actives have a fitted effect of over 60% in size
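L3MBTL1 (50 nM) pre-complexed 30 min with biotinylated H3(1-15)K9me1 peptide (75 nM), then compounds added for 30 min at room temperature; AlphaScreen streptavidin donor/nickel chelate acceptor beads (10 ug/mL final) read after 30 min dark incubation.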
G9a block – qHTS Assay for Inhibitors of Histone Lysine Methyltransferase G9a; Histone-lysine N-methyltransferase EHMT2 (Homo sapiens), Q96KQ7; G9a H3K9 monomethylation, AlphaScreen, 2 h; Potency, µM (highest dose often 102 µM), for inactives: top-dose activity, negative = inhibition, actives largely listed as inhibitors; 350,000 tested, 8.8% active; AID 504332, 2011; further: on the % scale 0 is the no-effect control and ±100 the full control effect; nearly all actives have a fitted effect of over 75% in size
Target sequence (Q96KQ7 913-1193 limits assumed): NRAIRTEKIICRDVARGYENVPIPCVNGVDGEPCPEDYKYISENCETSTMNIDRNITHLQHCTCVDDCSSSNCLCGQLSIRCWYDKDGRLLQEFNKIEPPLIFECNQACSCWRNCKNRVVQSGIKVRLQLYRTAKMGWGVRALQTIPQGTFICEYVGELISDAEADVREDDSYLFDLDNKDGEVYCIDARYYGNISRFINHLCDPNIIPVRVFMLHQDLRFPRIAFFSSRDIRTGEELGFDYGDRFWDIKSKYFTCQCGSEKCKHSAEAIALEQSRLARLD
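AlphaScreen read-out: biotin-H3K9 peptide (500 nM) methylation by 20 nM enzyme with 20 uM SAM, 2 h at room temperature after 15 min compound preincubation; anti-monomethyl H3K9 antibody plus donor/acceptor beads, 10 min dark.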
JMJD2A Tudor inh – qHTS Assay for Inhibitors of JMJD2A-Tudor Domain; Lysine-specific demethylase 4A (Homo sapiens), O75164; AlphaScreen JMJD2A-Tudor / H3K4me3 peptide binding; Potency, µM (series often up to 114 µM), inactives show at the top dose activity change, negative = inhibition, hits mostly inhibitors; 390,000 tested, 4.4% active; AID 504339, 2011; further: on the % scale 0 is the no-effect control and ±100 the full control effect; nearly all actives have a fitted effect of over 50% in size
Starred values were filed as active, the others as inactive; ? = inconclusive; / = no result given; ! = not confirmed by another sample; [ ] = dose if it differs, or a comment. The call rests on the fitted dose curve; in most records, active means well fitted inhibition curve with a large enough effect; inconclusive means small, poorly fitted or top-dose-only effect; inactive means no such curve, though single readings can be large or run the other way. Potency means the concentration at half of the fitted maximal effect.

SMILES	BAZ2B inh	HP1b chromo inh	L3MBTL1 block	G9a block	JMJD2A Tudor inh
Cc1cc(C)c2nc(NNC(=O)c3cc(=O)c4ccccc4o3)sc2c1	32µM*	?	-2%	8.9µM*	56µM*
COc1ccc(CC(=O)NNC(=O)c2ccccn2)cc1	?	47%	-5%	25%	-7%
O=C(CCc1nc2ccccc2[nH]1)NCc1ccc2c(c1)OCO2	2%	40%	25%	-127%	10%
CN(C)C(=O)c1ccc2c(c1)N(CC(=O)NCc1ccc(F)cc1)C(=O)C1CCCCN21 (centres undefined)	2%	27%[57 µM]	/	3%[59 µM]	6%
CCOc1cc(/C=C2\N=C(SC)SC2=O)cc([N+](=O)[O-])c1OC(C)=O	18µM*	45µM*	?	14µM*	-11%[11.4 µM]
O=C(CSc1nnnn1-c1ccccc1)N1CCc2ccccc21	11%	17%	/	13µM*	-22%
CCN(CC)c1ccc2cc(-c3nc4ccccc4[nH]3)c(=O)oc2c1	19%	163%	6%	-4%[59 µM]	5%
CC[n+]1c(/C=C(/C)SC)sc2ccccc21	?	42%	14%	45µM*	-15%
O=C(O)C1CC(=O)N(c2ccc(F)cc2)C1 (centres undefined)	-1%	?	/	-10%[12.7 µM]	50µM*
Cc1ccc(S(=O)(=O)c2nc(-c3ccccc3)oc2N2CCC(C(N)=O)CC2)cc1	?	6%	/	/	-20%
COc1ccc(C(C#N)=C2C=CC(=NO)C=C2)cc1	14µM*	40µM*	/	2.2µM*	16µM*
c1ccc(-c2csc3nnc(SCc4ccc5c(c4)OCO5)n23)cc1	-30%	-5%	12%	-54%[59 µM]	20µM*
CSc1n[nH]c(=O)n1-c1cccc(Cl)c1	1%	17%	-7%	11%	7%
Cn1nnc2c(N3CCN(c4ccccc4Cl)CC3)ncnc21	-11%	-5%	/	1%[59 µM]	-7%
OC(CNCc1ccccn1)c1ccccc1 (centres undefined)	22µM*	60%	-4%	?	-7%[57.1 µM]
OCCN1CCN(CCCN2c3ccccc3Sc3ccc(Cl)cc32)CC1	?	-16%	-7%	3%[12.7 µM]	?
S=c1[nH]c2ccccc2n1CCOc1ccccc1	12%	-24%	25%	/	?
O=C(COCc1cc(-c2cccs2)on1)NCc1cccc(Cl)c1	31%	32%	/	20%[59 µM]	-4%
CC(C)(C)c1ccc(-c2nc(C=O)c3ccccn23)cc1	24%	89%	16%	-7%[2.33 µM]	20%
COc1ccc(OC)c(CNCCNC(=O)c2ccco2)c1	56µM*	/	/	?	/
COc1ccc(C2=C(C#N)C(=O)OC2)cc1	?	47%	8%	32µM*	-21%
CCOC(=O)C(C)Sc1nnc2cc(C)c3ccccc3n12 (centres undefined)	-7%	12%	/	2%[59 µM]	-16%
Nc1nc(NCc2ccc(Cl)cc2)nc(NCCO)c1[N+](=O)[O-]	-3%	0%	0%	-9%	-12%
Cc1cccn2c(=O)cc(CSc3nnc(NC(=O)COc4ccc(F)cc4)s3)nc12	-1%	25%[57 µM]	/	7%[59 µM]	-3%
CCN1CCN(CC(=O)Nc2cc(F)ccc2C)CC1	11%	11%	/	-13%	-4%[11.4 µM]
SMILES	BAZ2B inh	HP1b chromo inh	L3MBTL1 block	G9a block	JMJD2A Tudor inh
Cc1cccc(NC(=O)CNC(=O)CN2C(=O)NC3(CCc4ccccc43)C2=O)c1C (centres undefined)	4%	19%	1%	45µM*	-6%
CC1(C)C(=O)Nc2ccccc2N1C(=O)COC(=O)c1cccnc1Cl	/	17%	-20%	/	-5%
COc1ccc(N(CC(=O)NCc2ccccc2Cl)S(=O)(=O)c2c(C)[nH]c(=O)[nH]c2=O)cc1	-5%	33%	/	4%[59 µM]	-3%
Cc1cc(OCCN2CCOCC2)ccc1C(C)C	50µM*	?	/	-51%[2.33 µM]	14µM*
COc1ccc(CN2CC(=O)N(c3ccc(C)c(C)c3)C2=S)cc1OC	-11%	?	/	-40%	56µM*
Cc1nnc(C)n1/N=C/c1ccccc1	8%[57.1 µM]	5%	-3%	23%	-16%
CC1CCN(S(=O)(=O)c2ccc3c(c2)c(=O)c(C(=O)N2CCN(c4cccc(Cl)c4)CC2)cn3C)CC1	/	18%	/	5%[59 µM]	-11%
Cc1cc(C)cc(-n2c(C)cc(C(=S)N3CCOCC3)c2C)c1	45µM*	?	-21%	4.5µM*	56µM*
O=C1OC(c2ccc3ccccc3c2O)(c2ccc3ccccc3c2O)c2ccccc21	/	?	/	/	32µM*
O=C(NC(=S)Nn1cnc2c(cnn2-c2ccccc2)c1=O)c1ccc(Cl)cc1	10%	1%	-6%	45µM*	-31%
Cc1cccc(-n2c(=O)c3ccccc3n3c(=S)[nH]nc23)c1C	-15%	-16%	/	1.1µM*	25µM*
CCCCS(=O)(=O)Nc1ccc(C)cn1	-2%	?	-1%	7.1µM*	-18%
CCCCn1c(N)c(N(CCC(C)C)C(=O)C2CC(=O)N(c3ccc4c(c3)OCCO4)C2)c(=O)[nH]c1=O (centres undefined)	-8%	34%[57 µM]	/	?	-16%
COc1ccc(Cl)cc1NC(=O)Cn1c2ncccc2c(=O)n1-c1ccc(C)c(C)c1	-1%	15%	/	8%[59 µM]	?
CCN(CC)S(=O)(=O)c1nnc(NC(=O)COc2ccc(Cl)cc2)s1	-14%	30%	/	-44%[59 µM]	-21%
NNc1nncc2ccccc12	/	/	/	7.9µM*!	/
O=C(c1ccco1)N1CCN(Cc2ccc(F)cc2)CC1	79µM*	?	-3%	11µM*	20µM*
COc1cc2[nH]c3c(Cl)ncnc3c2cc1OC	45µM*	20%	-13%	?	-12%
Cc1ccc(CCNC(c2ccc(F)cc2)c2nnc(-c3ccccc3Cl)o2)cc1 (centres undefined)	76%	99%	/	151%[59 µM]	60%
CCn1c(SCC(=O)N(C)CC(=O)Nc2ccc(OC)cc2)nnc1-c1ccco1	10%	34%	-2%	20µM*	-6%
C=C1C(n2cnc3c(=O)[nH]c(N)nc32)C[C@H](O)[C@H]1CO (some centres undefined)	/	/	/	-36%[12.7 µM]	/
Cn1cc(Cl)c(-c2n[nH]c(=S)n2-c2ccc(F)cc2)n1	-3%	47%	8%	7.9µM*	?
